High-throughput results (PubChem BioAssay)
Compounds with a hit are over-represented: about 14% of the library has one in this group of screens.
Pf growth 48h: inhibits P. falciparum growth in the first generation, 48 h; P. falciparum luciferase growth in erythrocytes, 48 h; Potency, µM (top dose mostly 28.7 µM), without a hit: at the highest dose activity change, negative = inhibition, actives largely listed as inhibitors; actives 5.9% (n = 310,000); AID 504832; also: potency is read from the fitted curve at half-maximal effect
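Luciferase-expressing P. falciparum in infected erythrocytes (2% hematocrit, 0.1% parasitemia final) in RPMI 1640/0.5% Albumax were exposed to compound for 48 hours at 37 C, 5% CO2; growth read as luminescence.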
HCMV antiviral: human cytomegalovirus inhibition; HFF cells, HCMV-luciferase reporter, 72 h; hits give low values; activity change, negative = inhibition, % at 57.5 µM; actives 4.5% (n = 410,000); AID 1259415; in the data active = activity change below about -60%; inconclusive = no clear call, values can overlap the other calls; inactive = above about -39%
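After 16 h attachment at 37C, HFF cells received test compound and HCMV-luciferase (1 PFU/cell); reporter luminescence read 72 h later, data normalized against buffer-only and known inhibitor Salinomycin.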
Giardia FBPA inh: inhibitors of Giardia lamblia fructose-1,6-bisphosphate aldolase. purified Giardia FBPA. Potency, µM (series often up to 59.6 µM), inactives show top-dose activity, negative = inhibition, hits mostly inhibitors. actives 0.71% (n = 290,000). AID 2451; also: potency is read from the fitted curve at half-maximal effect; nearly all actives have a fitted effect of over 55% in size
Target sequence (A8B2U2 whole entry, looked up): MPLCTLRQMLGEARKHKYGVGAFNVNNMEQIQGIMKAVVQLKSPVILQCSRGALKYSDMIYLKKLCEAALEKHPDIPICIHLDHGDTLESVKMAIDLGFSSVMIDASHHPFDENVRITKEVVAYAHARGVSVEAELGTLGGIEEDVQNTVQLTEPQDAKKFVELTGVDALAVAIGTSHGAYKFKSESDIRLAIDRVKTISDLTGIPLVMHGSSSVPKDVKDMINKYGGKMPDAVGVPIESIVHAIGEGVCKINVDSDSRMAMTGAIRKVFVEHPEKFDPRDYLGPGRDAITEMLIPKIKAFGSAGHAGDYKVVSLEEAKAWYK
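Giardia FBPA (40 nM reagent) was preincubated 10 min at RT with compound (up to 57.5 uM final), then substrate plus GAPDH/TPI/NAD/arsenate coupling system with diaphorase/resazurin was added; resorufin fluorescence (525/598 nm) was read after 20 min.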
Pf growth 96h: inhibits malaria parasite growth, 96 h. Potency, µM (doses to about 28.7 µM), for inactives: at the top dose activity change, negative = inhibition, hits mostly inhibitors. AID 504834. P. falciparum luciferase reporter growth, 96 h. actives 6.9% (n = 320,000); also: potency is read from the fitted curve at half-maximal effect
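Two parasite generations (96 h, 37 C, 5% CO2) of compound exposure in infected erythrocytes (0.05% parasitemia, 2% hematocrit). Luciferase-reporter P. falciparum; decreased luminescence indicates inhibited growth, aimed at apicoplast-acting delayed death.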
Sm TGR inh: blocks Schistosoma mansoni thioredoxin glutathione reductase | Q962Y6 | purified TGR, DTNB reduction, TNB absorbance 405 nm | Potency, µM (doses to about 114 µM), without a hit: at the highest dose activity change, negative = inhibition, usual class: inhibitors | actives 3% (n = 360,000) | AID 485364; also: potency is read from the fitted curve at half-maximal effect; nearly all actives have a fitted effect of over 60% in size
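TGR 20 nM + NADPH 100 uM (dispensed conc.), cpd preinc 15 min RT; start with NADPH (500 uM addition) then DTNB (15 mM addition). Kinetic TNB absorbance, 405 nm filter. Four-parameter Hill fit across titration.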
Active calls of the source: *; ? = inconclusive; / = not tested or not shown; [ ] = another dose, or the depositor's remark. Unless noted, calls follow the shape of the dose curve; as a rule, active = well fitted curve in the direction sought with a large enough effect; inconclusive = small, poorly fitted or top-dose-only effect, or another doubt; inactive = no such curve, though single readings can be large; an effect the other way counts as inactive or inconclusive. % is scaled to controls: 0 for no effect and ±100 for the full control effect.

SMILES | Pf growth 48h | HCMV antiviral | Giardia FBPA inh | Pf growth 96h | Sm TGR inh
Cc1ccc(C(C)(C)C)c(SCC(=O)Nc2nnc(C)s2)c1 | -7% | ? | -16% | -12% | -9%
CCN1C(=NCCc2c[nH]c3ccccc23)N[C@@H](c2ccccc2)C(C(=O)OC)=C1C | 13µM* | / | ? | 1% | -3%
CCCOc1ccc(N2C(=O)CC(N3CCN(CCN=CC4C(=O)CC(C)(C)CC4=O)CC3)C2=O)cc1 (centres undefined) | 13% | -14 | 7% | ? | ?
Cc1cccc(Nc2nc(NCCCN3CCOCC3)nc(N)c2[N+](=O)[O-])c1 | 15µM* | ? | 4% | ? | 2%
CCOc1ccc(C(=O)C(C)OC(=O)CN2C(=O)NC(C)(C)C2=O)cc1 (centres undefined) | ? | -4 | / | 6% | -2%
COc1ccc(S(=O)(=O)NCC(c2ccco2)S(=O)(=O)c2ccc(C)cc2)cc1C (centres undefined) | / | -14 | / | / | 0.79µM*
CCc1cccc(CN2CCC(CNC(=O)Nc3ccc(Cl)cc3)CC2)c1 | 4.7µM* | -27 | -2% | ? | 20%
CN1C(=O)CC[C@@H]1c1cccnc1 | / | / | -2%[21.7 µM] | / | /
O=C(Nc1ccc2c(c1)OCO2)C1CCN(Cc2cc3c(cc2O)OCO3)CC1 | ? | 33 | -23% | -16% | 2.8µM*
Cc1ccc(NC(=O)c2ccc(F)c(S(=O)(=O)N3CCc4ccccc4C3)c2)cc1F | / | -68* | / | / | 10%
O=C(CN(C(=O)CCC(=O)Nc1nccs1)c1ccc(F)cc1)NCc1ccccc1 | 1% | 18 | / | 2% | -2%
CC(=O)Nc1ccc(-n2c(C)nc(=O)c(-c3ccccc3)c2C)cc1 | -12% | 0 | 4% | 5.2µM* | -17%
Cc1ccc(/C=N/NC(=O)c2cccc(S(=O)(=O)N3CCOCC3)c2)o1 | -15% | -16 | 1% | -22%[5.75 µM] | -18%
CCCSc1nc2sc3c(c2c(=O)n1-c1ccc(C)cc1)CCCC3 | / | 6 | / | / | 2%
O=C(CN1CCCCC1)Nc1cccc2c1OCO2 | 0% | 0 | -11% | / | 1%
CC(C)CN(C(=O)CN1CCN(c2ccc(F)cc2)CC1)c1c(N)n(CC(C)C)c(=O)[nH]c1=O | -2% | -32 | 6% | 75% | -14%
COc1ccc(-c2cc(C(F)(F)F)nc(SCC(=O)NCC(C)C)n2)cc1OC | / | -7 | / | / | 2%
CC(C)(C)c1cc(C(=O)CCN2CCOCC2)cc(C(C)(C)C)c1O | 34% | -77* | -7% | ? | 3.5µM*
OC[C@@H]1CN(Cc2ccc(Cl)cc2)C[C@H](n2cnc3c(N4CCCC4)ncnc32)O1 | / | 3 | / | / | /
O=C(Cn1cc([N+](=O)[O-])cn1)NCCc1nc2ccccc2[nH]1 | 19% | -18 | 1% | 9.3µM* | 22%
COc1ccccc1C1c2c(-c3ccc(Cl)cc3)n[nH]c2C(=O)N1c1ccc(C)cc1 (centres undefined) | / | -105* | / | / | 2%
O=C(O)c1cccc(-c2csc(C(O)c3cccc(Cl)c3)n2)c1 (centres undefined) | / | 47 | / | / | /
O=C(Nc1ccccc1C(=O)OCc1cc(=O)n2c3c(sc2n1)CCCC3)c1ccccc1 | / | -83* | / | / | 5%
Cc1ccccc1NS(=O)(=O)c1ccc2[nH]cc(C(=O)N3CCCC3)c(=O)c2c1 | / | -20 | / | / | 2%
COc1ccc(S(=O)(=O)N(CC(=O)Nc2cccnc2)c2ccc(C)cc2)cc1OC | / | 16 | / | / | ?
CC1(C(=O)NCc2cccc3ccccc23)CCN1Cc1cccc2c1OCO2 (centres undefined) | / | 16 | / | / | /
COc1ccc(NC(=O)CN(C)C(=O)c2oc3c(ccc4ccccc43)c2C)cc1 | 0.19µM* | -19 | / | 0.19µM* | 6%
O=C(c1ccc2c(=O)n(-c3ccccc3)c(=O)[nH]c2c1)N1CCCCC1 | 3% | -66* | 3% | 11% | 5%
CCC(O)(CC)C(=O)NN(C(=O)Nc1csc2c1CCCC2)c1ccccc1 | 1.7µM* | -30 | 1% | 1.3µM* | -2%
